{"source": "PubChem BioAssay (Tox21)", "note": "Where “and” joins values, the source holds several entries; their conditions need not be identical. Identical values can stand only once. Inconclusive results are not listed. The source holds several records for some structures; these can differ, active in one and inactive in another. Calls of active or inactive are those of the source. Calls follow the shape of the full dose curve.", "data": [{"target": "Retinoic acid receptor RXR-alpha (Homo sapiens) (UniProt P19793)", "sequence (P19793 whole entry, looked up)": "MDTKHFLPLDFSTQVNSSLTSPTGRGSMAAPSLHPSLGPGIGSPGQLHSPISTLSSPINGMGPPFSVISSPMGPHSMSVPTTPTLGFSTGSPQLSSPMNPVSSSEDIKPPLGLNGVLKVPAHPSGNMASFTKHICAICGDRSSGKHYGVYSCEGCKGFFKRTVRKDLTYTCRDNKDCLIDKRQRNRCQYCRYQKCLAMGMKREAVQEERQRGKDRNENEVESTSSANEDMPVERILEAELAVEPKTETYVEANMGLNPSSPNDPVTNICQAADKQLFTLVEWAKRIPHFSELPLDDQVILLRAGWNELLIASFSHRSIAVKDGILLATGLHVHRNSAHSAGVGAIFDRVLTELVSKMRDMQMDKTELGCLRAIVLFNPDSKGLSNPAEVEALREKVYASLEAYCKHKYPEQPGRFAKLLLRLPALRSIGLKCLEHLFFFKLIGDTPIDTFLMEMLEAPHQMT", "experiment": "qHTS assay to identify small molecule agonists of the RXR signaling pathway (AID 1159527); also: nearly all actives have a fitted effect of over 35% in size; also: potency is read from the fitted curve at half-maximal effect; as to activation: % is scaled to controls: 0 for no effect and ±100 for the full control effect", "details": "HEK293T RXRa-UAS-bla, beta-lactamase ratio, 16 h; series mostly up to 76.8 µM; activation: at the top concentration", "excerpt": "U.S. Tox21 Program National Center for Advancing Translational Sciences [NCATS] NIH Chemical Genomics Center [NCGC] U.S. Environmental Protection Agency [EPA] National Institutes of Environmental Health Sciences [NIEHS] National Toxicology Program [NTP] U.S. Food and Drug Administration [FDA] Tox21 Assay Overview: The Retinoid X receptor (RXR), a nuclear hormone receptor expressed in liver, spleen, placenta, epidermis, central nervous system. These receptors are able to form homo and heterodimers with other nuclear receptors and due to this heterodimerizing ability, RXR functions as master regulators producing diverse physiological effects. Three subtypes of RXR exist; alpha, beta and gamma. Retinoid X receptor alpha (RXR-alpha) has potential roles in metabolic signaling pathways, skin alopecia, dermal cysts, cardiac development, insulin sensitization etc. Therefore screening environmental chemicals on RXR-alpha signaling can be used for the studies focused on such therapeutic applications. For quantification of RXR-alpha ligands signaling, GeneBLAzer RXR alpha-UAS-bla HEK 293T (Life Technologies, Carlsbad, CA) cells containing a beta-lactamase reporter-gene under control of Retinoid X receptor-alpha response element were used to screen Tox21 10K library.\nTox21 Assay Protocol Summary: RXR-alpha HEK 293T cells were dispensed at 2,000 cells/6 uL of assay medium containing 2% charcoal-stripped FBS using a Multidrop Combi (ThermoFisher Scientific, Waltham, MA) dispenser. The assay was performed in black wall/clear-bottom 1536-well plates (Greiner Bio-One North America Inc. Monroe, NC). 9-cis retinoic acid was used as a positive control in the agonist mode screen. After the assay plates were incubated at 37 C and 5% CO2 for 5 hr, 23 nL of compounds dissolved in DMSO, positive controls or DMSO only were transferred to the assay plate by a Pintool station (Kalypsys, San Diego, CA). The assay plates were incubated at 37 C and 5% CO2 for 16 hr. One uL of LiveBLAzer B/G FRET substrate (Life Technologies) was added using a Flying Reagent Dispenser (Aurora Discovery, San Diego, CA) and the plates were incubated at room temperature for 2 hr. Fluorescence intensity (405 nm excitation, 460/530 nm emission) was measured using an Envision plate reader (PerkinElmer, Shelton, CT).", "values": [{"molecule": "CCN(CC)CCCC(C)Nc1ccnc2cc(Cl)ccc12", "note": "(stereo not given)", "activation": "-0.146% [at 15.8 µM] (inactive)"}, {"molecule": "CCCCC(CC)COC(=O)CS", "note": "(stereo not given)", "activation": "-13.1% (inactive)"}, {"molecule": "O=C(Oc1ccccc1)c1ccccc1", "activation": "-2.7% (inactive)"}, {"molecule": "OCC(CO)(CBr)CBr", "activation": "8.61% (inactive)"}, {"molecule": "C#CCN(C)Cc1ccccc1", "Potency": "inactive"}, {"molecule": "Fc1ccc(Br)cc1", "Potency": "inactive"}, {"molecule": "COc1ccc(Nc2ccccc2)c(C)c1", "activation": "5.58% (inactive)"}, {"molecule": "O=c1[nH]nnc2ccccc12", "Potency": "inactive"}, {"molecule": "CC(=O)CC(=O)Nc1ccccc1", "Potency": "inactive"}, {"molecule": "CC(O)COCC(C)O", "note": "(stereo not given)", "activation": "10.8% (inactive)"}, {"molecule": "O=C(O)c1ccc(C(=O)O)cc1", "activation": "3.24% (inactive)"}, {"molecule": "Cc1cccc(O)c1", "activation": "10.8% (inactive)"}, {"molecule": "COc1ccc(NC(C)=O)cc1N", "Potency": "inactive"}, {"molecule": "COc1ccc2cc([C@H](C)C(=O)O)ccc2c1", "activation": "-2.49% (inactive)"}, {"molecule": "C=C(C)C(=O)O[C@H]1C[C@@H]2CC[C@@]1(C)C2(C)C", "activation": "11.5% (inactive)"}, {"molecule": "CCc1cccc(C)c1N", "activation": "2.05% (inactive)"}, {"molecule": "CC(=O)c1ccccc1", "Potency": "inactive"}, {"molecule": "O=[N+]([O-])c1ccc(/C=C/c2ccc([N+](=O)[O-])cc2S(=O)(=O)O)c(S(=O)(=O)O)c1", "activation": "-5.65% (inactive)"}, {"molecule": "Cc1ccc(S(N)(=O)=O)cc1", "Potency": "inactive"}, {"molecule": "CC(=O)Nc1ccccc1", "Potency": "inactive"}, {"molecule": "CCCCCCCCCCCCCCO", "activation": "2.75% (inactive)"}, {"molecule": "C=CCNC(N)=S", "activation": "-0.592% [at 35.3 µM] (inactive)"}, {"molecule": "CC(=O)CC(=O)Nc1ccccc1C", "Potency": "inactive"}, {"molecule": "NNc1nncc2ccccc12", "activation": "-4.54% [at 15.8 µM] (inactive)"}, {"molecule": "C=C(C)C(=O)Nc1ccc(Cl)c(Cl)c1", "Potency": "inactive"}, {"molecule": "O=C(O)CCCCCCCCCCC(=O)O", "activation": "-0.0355% (inactive)"}, {"molecule": "CC(=O)OCC(=O)[C@@]12N=C(C)O[C@@H]1C[C@H]1[C@@H]3CCC4=CC(=O)C=C[C@]4(C)[C@H]3[C@@H](O)C[C@@]12C", "activation": "0.993% [at 35.3 µM] (inactive)"}, {"molecule": "O=C(O)[C@H](O)[C@@H](O)[C@H](O)[C@H](O)CO", "Potency": "inactive"}, {"molecule": "C/C=C1/CC2C=CC1C2", "note": "(stereo not given)", "activation": "20.1% (inactive)"}, {"molecule": "CC(C)c1ccc(S(=O)(=O)O)cc1", "activation": "0.0965% (inactive)"}, {"molecule": "Cc1occc(=O)c1O", "Potency": "inactive and 12.9 µM (active)"}, {"molecule": "CCC(O)OCCCOC", "note": "(stereo not given)", "activation": "15.7% (inactive)"}, {"molecule": "O=c1[nH]c(=O)n([C@H]2CCCO2)cc1F", "Potency": "17.4 µM (active) and inactive"}, {"molecule": "OC[C@H]1O[C@@](CO)(O[C@H]2O[C@H](CO)[C@@H](O)[C@H](O)[C@H]2O)[C@@H](O)[C@@H]1O", "activation": "3.61% (inactive)"}, {"molecule": "Oc1cccc2ccccc12", "Potency": "inactive"}, {"molecule": "CN(C)CCOCCN(C)C", "Potency": "inactive"}, {"molecule": "O=C(O)c1ccccc1C(c1ccc(O)cc1)c1ccc(O)cc1", "activation": "21.5% (inactive)"}, {"molecule": "CCCCCCCCC/C=C/CC1CC(=O)OC1=O", "note": "(stereo not given)", "activation": "-22.1% (inactive)"}, {"molecule": "O=S(=O)(O)c1ccc2ccccc2c1", "Potency": "11 µM (active)"}, {"molecule": "Cc1ccc(N(C)C)cc1", "Potency": "inactive"}]}]}
